For 7 compounds, growth results are on record in PubChem BioAssay (NCI).

Among the test systems are NCI-H23 lung; NCI-H226 lung; NCI-H322M lung; HOP-62 NSCLC; NCI-H460 lung; NCI-H522 lung; A549/ATCC NSCLC; 786-0 renal; COLO 205 colon; DU-145 prostate; K-562 leukemia; MALME-3M melanoma; MDA-MB-231 breast; RXF 393 renal; SF-268 CNS; SF-295 CNS; SF-539 CNS; UACC-257 melanoma; M14 melanoma.
Holding throughout (test): NCI-60 one-dose screen, 48 h (100 = growth as untreated, 0 = no growth, -100 = all killed)
Details in all cases: 10 µM unless noted

SMILES strings stand for the structures. About 83,000 compounds went through this panel and 20% of them were active in at least one assay; those are over-represented in the sample as a whole.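 Compound tested at a single concentration for 48 hours in 96-well plates; a percent growth value below 10 was scored as active.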 A number with no mark means an inactive call. Activity calls are given as the source filed them.

In the case of `CC(=O)C1CC(C)CCC1C(C)C` (stereo not given), the growth in the assay on NCI-H23 lung is 78.7%; with NCI-H226 lung it was 105%; with NCI-H322M lung it was 102%; with HOP-62 NSCLC it was 107%; in the assay with NCI-H460 lung it was 98.4%; in the assay on NCI-H522 lung it was 82.8%. In addition, the growth in the assay with A549/ATCC NSCLC is 106%; with 786-0 renal, 105%; in the assay with COLO 205 colon, 122%; in the assay with DU-145 prostate it was 111%; in the assay with K-562 leukemia, 77%; in the assay on MALME-3M melanoma, 126%. For the same compound, the growth with MDA-MB-231 breast is 80.2%; with RXF 393 renal, 107%; in the assay with SF-268 CNS, 105%; in the assay on SF-295 CNS it was 120%; in the assay on SF-539 CNS, 102%; in the assay with UACC-257 melanoma it was 111%. The growth with M14 melanoma is 103%.

In the case of `CC1(O)CC(c2nc(-c3ccc4ccc(-c5ccccc5)nc4c3)c3c(N)nccn23)C1` (stereo not given), the growth is 33.9% in the assay on NCI-H23 lung; 36.1% with NCI-H226 lung; 0.394% (active) with NCI-H322M lung; 28.6% with HOP-62 NSCLC; 25.2% in the assay on NCI-H460 lung; 31.3% in the assay with NCI-H522 lung. Moreover, the growth in the assay on A549/ATCC NSCLC was 33.5%; with 786-0 renal, 43.8%; with COLO 205 colon, -22.2% (active); in the assay on DU-145 prostate, 34.1%; with K-562 leukemia it was 36.9%; in the assay with MALME-3M melanoma it was 30.4%. Also, the growth in the assay on MDA-MB-231 breast is 28.7%; in the assay on RXF 393 renal, 2.73% (active); with SF-268 CNS it was 44.1%; in the assay on SF-295 CNS it was 46.7%; in the assay on SF-539 CNS, -2.47% (active); in the assay on UACC-257 melanoma it was 25.7%. For the same compound, the growth in the assay on M14 melanoma was 42.5%.

As to `O=C(Nc1nc2cccc(-c3ccc(CN4CCS(=O)(=O)CC4)cc3)n2n1)C1CC1`, the growth in the assay with NCI-H23 lung was 65.2%; in the assay on NCI-H226 lung it was 55.9%; with NCI-H322M lung, 87.6%; with HOP-62 NSCLC it was 57.3%; in the assay on NCI-H460 lung it was 5.79% (active); in the assay on NCI-H522 lung, 6.67% (active). The growth is 60.1% in the assay on A549/ATCC NSCLC; 85.5% with 786-0 renal; 59.5% in the assay with COLO 205 colon; 35.4% in the assay on DU-145 prostate; 36.5% in the assay on K-562 leukemia; 105% in the assay with MALME-3M melanoma. The growth in the assay on MDA-MB-231 breast is 81.8%; with RXF 393 renal, 50.7%; with SF-268 CNS it was 70.7%; in the assay on SF-295 CNS, 88.8%; in the assay with SF-539 CNS, 79.1%; in the assay on UACC-257 melanoma, 86.2%. Moreover, in the assay with M14 melanoma, the growth is 90.8%.

For the compound `CCN(CC)CCNc1ccc(N=Nc2cnc3ccccc3c2)c2ccccc12`, the growth in the assay with NCI-H23 lung is -92.6% (active); with NCI-H226 lung, -73.6% (active); in the assay with NCI-H322M lung, 10.8%; in the assay with HOP-62 NSCLC, -84.6% (active); in the assay on NCI-H460 lung, -78.8% (active); in the assay with NCI-H522 lung it was -87.2% (active). The growth in the assay on A549/ATCC NSCLC was -97.9% (active); in the assay on 786-0 renal it was -87.9% (active); in the assay with COLO 205 colon, -82.2% (active); in the assay with DU-145 prostate, -85.1% (active); in the assay with MALME-3M melanoma, -56.5% (active); in the assay on MDA-MB-231 breast it was -87.6% (active). Besides, the growth in the assay on SF-268 CNS was -77.7% (active); with SF-295 CNS, -53.9% (active); in the assay on SF-539 CNS, -97.4% (active); with M14 melanoma, -67.3% (active).

In the case of `NC(=O)Nc1cc(-c2cccc(F)c2)sc1C(=O)N[C@H]1CCCNC1`, the growth in the assay with NCI-H23 lung was -15.3% (active); in the assay with NCI-H226 lung it was 6.7% (active); with NCI-H322M lung it was -17.8% (active); in the assay with HOP-62 NSCLC it was -39.2% (active); in the assay on NCI-H460 lung, -21.6% (active); with NCI-H522 lung, -19.2% (active). The growth in the assay with A549/ATCC NSCLC is -35.4% (active); in the assay with 786-0 renal, -82.8% (active); in the assay with COLO 205 colon, -65.3% (active); with DU-145 prostate it was -8.14% (active); in the assay with K-562 leukemia it was 2.46% (active); with MALME-3M melanoma, 0.0893% (active). Moreover, the growth is -8.48% (active) in the assay on MDA-MB-231 breast; -89.1% (active) with RXF 393 renal; -9.94% (active) in the assay with SF-268 CNS; 3.74% (active) with SF-295 CNS; -77.5% (active) in the assay on SF-539 CNS; 5.95% (active) with UACC-257 melanoma. In addition, the growth in the assay on M14 melanoma was -13.8% (active).

Take `CO[C@H](C(=O)N[C@@H](CCCCNC(=O)OCc1ccccc1)C(=O)OC(C)(C)C)[C@@H]1Cc2cc3cc(OC4CC(OC5CC(O)C(O)C(C)O5)C(O)C(C)O4)c(C)c(O)c3c(O)c2C(=O)[C@H]1OC1CC(OC2CC(OC3CC(C)(O)C(O)C(C)O3)C(O)C(C)O2)C(O)C(C)O1` (stereo not given in full): the growth was -42.6% (active) in the assay on NCI-H23 lung; -75.5% (active) in the assay with NCI-H226 lung; 20.2% with NCI-H322M lung; -15% (active) in the assay on HOP-62 NSCLC; -17.6% (active) in the assay with NCI-H460 lung; -16% (active) in the assay on NCI-H522 lung. Also, the growth was -25.7% (active) in the assay with A549/ATCC NSCLC; -89.8% (active) with 786-0 renal; -20.7% (active) in the assay with COLO 205 colon; 26.5% in the assay with DU-145 prostate; 5.35% (active) in the assay on K-562 leukemia; -69.4% (active) in the assay with MALME-3M melanoma. Moreover, the growth in the assay with MDA-MB-231 breast is -71.8% (active); in the assay on RXF 393 renal it was -85.9% (active); with SF-268 CNS it was -61.5% (active); in the assay on SF-295 CNS it was -89.5% (active); in the assay on SF-539 CNS it was -32% (active); in the assay on UACC-257 melanoma, -5.47% (active). Moreover, the growth in the assay with M14 melanoma was -69.8% (active).

Turning to `C=C1CC[C@@H]2[C@](C)(COC(C)=O)[C@H](OC(C)=O)CC[C@@]2(C)[C@@H]1C/C=C1/C(=O)OC[C@H]1OC(C)=O`, the growth in the assay with NCI-H23 lung is 80.9%; in the assay with NCI-H226 lung, 23.6%; with NCI-H322M lung it was 101%; with HOP-62 NSCLC, 75.7%; in the assay on NCI-H460 lung it was 98%; in the assay on NCI-H522 lung, -41.6% (active). In addition, the growth in the assay on A549/ATCC NSCLC was 85.8%; in the assay on 786-0 renal it was -10.9% (active); in the assay on COLO 205 colon, 22%; in the assay with DU-145 prostate, 50.9%; in the assay on K-562 leukemia it was 11.1%; with MALME-3M melanoma, 77.7%. Also, the growth in the assay on MDA-MB-231 breast was 95.8%; in the assay on RXF 393 renal, -7.35% (active); with SF-268 CNS it was 87.1%; with SF-295 CNS it was 95%; in the assay with SF-539 CNS it was 8.54% (active); with UACC-257 melanoma it was 66.5%. The growth in the assay on M14 melanoma is 35.4%.
